# From PubChem BioAssay (NCI)
# The panel holds about 83,000 compounds, 20% with a hit somewhere; the sample as a whole holds those more often.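 Cell lines were cultured in 96-well plates, exposed to a single compound concentration, and assessed for percent growth 48 hours later.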 Values without a mark were called inactive. The source made the active and inactive calls. The calls were made as follows: active = growth percent below 10; inactive = the rest.
# How the values were obtained:
# Experiment in all cases: NCI-60 one-dose screen, 48 h (100 = growth as untreated, 0 = no growth, -100 = all killed)
# Conditions in all cases: 10 µM unless noted
# HCT-15 colon = tested on: HCT-15 colon
# HT29 colon = tested on: HT29 colon
# SNB-75 CNS = tested on: SNB-75 CNS
# SNB-19 CNS = tested on: SNB-19 CNS
# U251 CNS = tested on: U251 CNS
# PC-3 prostate = tested on: PC-3 prostate
# SK-MEL-5 melanoma = tested on: SK-MEL-5 melanoma
# UACC-62 melanoma = tested on: UACC-62 melanoma
# LOX IMVI melanoma = tested on: LOX IMVI melanoma
# SK-MEL-28 melanoma = tested on: SK-MEL-28 melanoma
# SK-MEL-2 melanoma = tested on: SK-MEL-2 melanoma
# EKVX NSCLC = tested on: EKVX NSCLC
# SN12C renal = tested on: SN12C renal
# UO-31 renal = tested on: UO-31 renal
# TK-10 renal = tested on: TK-10 renal
# ACHN renal = tested on: ACHN renal
# CAKI-1 renal = tested on: CAKI-1 renal
# A498 renal = tested on: A498 renal
# CCRF-CEM leukemia = tested on: CCRF-CEM leukemia
# MOLT-4 leukemia = tested on: MOLT-4 leukemia
Structure (SMILES),growth (HCT-15 colon),growth (HT29 colon),growth (SNB-75 CNS),growth (SNB-19 CNS),growth (U251 CNS),growth (PC-3 prostate),growth (SK-MEL-5 melanoma),growth (UACC-62 melanoma),growth (LOX IMVI melanoma),growth (SK-MEL-28 melanoma),growth (SK-MEL-2 melanoma),growth (EKVX NSCLC),growth (SN12C renal),growth (UO-31 renal),growth (TK-10 renal),growth (ACHN renal),growth (CAKI-1 renal),growth (A498 renal),growth (CCRF-CEM leukemia),growth (MOLT-4 leukemia)
COc1cc2nc(Cl)nc(Nc3cccc(C4=Nc5c(N)nc(N)nc5NC(c5ccc6c(c5)OCO6)C4)c3)c2cc1OC (stereo not given),33.2%,68.9%,82.2%,78.4%,8.17% (active),63.6%,72.1%,94.8%,52.6%,106%,85.2%,86.1%,78.6%,86%,113%,94%,82.8%,105%,26.8%,27%
CCN(CC)c1ccc2c(c1)Oc1nc(N)c(C#N)c(N)c1C2Sc1ccc(C)cc1 (stereo not given),-83.8% (active),-23.5% (active),-82.3% (active),-97.4% (active),-78.5% (active),-88.5% (active),-96.4% (active),-88.5% (active),-92.2% (active),-94.5% (active),-83.2% (active),-97.2% (active),-69.7% (active),-99.7% (active),-90.6% (active),-98.8% (active),-97.9% (active),-85.2% (active),-19.7% (active),-14.2% (active)
COc1ccc(NC(=O)Nc2ccc3c(ccn3C(=O)c3cccc(F)c3)c2)cc1,71.6%,64%,44%,80.8%,54.4%,77.4%,76.6%,65.9%,57%,87.2%,94.5%,88%,50.7%,94.1%,103%,53.9%,90.1%,88.7%,56.3%,73.2%
COc1ccc(N2C(=O)c3cc(Cl)ccc3NC2SCc2ccccc2)cc1 (stereo not given),82%,84.1%,94.9%,95.7%,99.4%,84.8%,102%,70.3%,94.8%,99.2%,98.9%,91.6%,91.5%,63.8%,96.2%,101%,81.8%,84.7%,92.2%,84.5%
C#CCNC1CCC(c2csc(C#C)n2)=C1C (stereo not given),96.6%,50.7%,113%,90.6%,4.13% (active),80.8%,90%,76.8%,-90.7% (active),97%,101%,24.8%,65.4%,44.7%,130%,-88.2% (active),58.3%,118%,-9.98% (active),84.7%
O=C(CSc1nnc(-c2ccc(Cl)cc2)n1-c1ccccc1)Nc1cccc(Cl)c1,79.5%,71.6%,42.5%,80.2%,50.2%,75.5%,96.4%,97.7%,7.5% (active),97.8%,101%,62.3%,25.4%,12.6%,75.1%,9.9% (active),64.9%,95.9%,78.3%,85.6%
CC(Nc1c(C#N)cnc2ccc(-c3cnc(N)nc3)cc12)c1ccccc1 (stereo not given),9.92% (active),17.4%,18.9%,20.4%,21%,10.8%,-67.3% (active),3.27% (active),4.6% (active),17.9%,2.77% (active),0.82% (active),14.7%,7.41% (active),-20.7% (active),14.6%,1.74% (active),-38.6% (active),19.1%,2.96% (active)
N#Cc1cccc(CN2CCc3ncn(Cc4ccc(Cl)cc4)c(=O)c3C2)c1,13.5%,28.3%,33.2%,19.7%,23.1%,18.5%,3.19% (active),20.6%,35.3%,36.9%,28.6%,23.7%,15.9%,26%,38.1%,29.8%,10.7%,4.83% (active),35.9%,43.3%
Cc1cc(-c2ccc(Cl)cc2)n(Cc2nnc(SCC(=O)Nc3ccc(S(N)(=O)=O)cc3)n2-c2ccc([N+](=O)[O-])cc2)n1,68.3%,90.9%,129%,84.6%,88.4%,56.5%,95.9%,77.4%,88.4%,97.4%,87%,75.1%,82%,64%,105%,79.1%,71.2%,84.5%,79.8%,54.4%
CC(=O)c1nnn(-c2c(C(=O)n3nc(C)cc3C)sc(=S)n2-c2ccccc2)c1C,101%,114%,98.4%,99.1%,109%,98.2%,100%,86.2%,98.8%,112%,108%,90.7%,103%,79.8%,138%,102%,91.8%,94.9%,101%,94.9%
NC(N)=Nc1ccc(Oc2ccc(Nc3ccc(Cl)c(C(F)(F)F)c3)cc2)cc1,37%,13.7%,95.2%,3% (active),3.48% (active),32.5%,8.32% (active),38.2%,-96% (active),56.6%,91.6%,52.4%,31.7%,69.8%,95.6%,73.4%,69.4%,68.3%,20.3%,18.5%
CCNC(=O)N1CCc2cc(OC)c(OCCc3ccc(OC)cc3)cc2C1c1ccc(Cl)cc1C (stereo not given),9.66% (active),2.45% (active),37.9%,26%,13.1%,26.1%,-10.8% (active),22.8%,8.72% (active),43.3%,14.7%,37%,18.6%,28.2%,54.2%,23.1%,23.3%,-12.8% (active),38.2%,23.6%
Cc1ccc(-n2c(/C=C3\C(=O)Nc4ccccc43)ccc2CO)cc1,31.2%,60.7%,41.5%,81%,77.8%,66.5%,73.7%,50.6%,62.5%,70.9%,81%,79.8%,88.2%,65%,118%,76.5%,55.9%,47%,54.9%,43.8%
c1ccc(C(c2nc3ncncc3[nH]2)N2CSc3nc4ccccc4n3C2)cc1 (stereo not given),101%,107%,91%,100%,107%,95.6%,106%,93.1%,102%,104%,103%,97.5%,98.8%,82.7%,115%,94.7%,89.5%,102%,108%,104%
O=C1CCCC2=C1C(c1c[nH]c3ccc(Br)cc13)Cc1cc(Br)ccc1N2 (stereo not given),26.5%,12.2%,39.8%,32.6%,31.6%,9.76% (active),43%,10.4%,14.1%,54.3%,25.3%,41.9%,34.5%,36.3%,94.8%,36.2%,24.7%,13.5%,6.67% (active),21.5%
Cc1ccc2c(c1)C13C(=C2Br)CCCN1C(=O)c1ccccc13 (stereo not given),73%,98.9%,89.9%,89.2%,97.5%,67.9%,88%,67.4%,103%,92.5%,100%,91.3%,92.5%,76.5%,99.9%,95.5%,75.8%,92.4%,79.7%,79.8%
